The values below come from the OligoGym collection.
Note: reference of the scale not given here.

The target of the first test is RNF219. Briefly: pooled miR-30 sensor sort-seq; sequence = guide strand. The note with it: shRNA.
For the sequence TTTTGGATAAACATAAGCCTGA, the sensor-assay potency score (higher = more potent) is -0.319.

On to TAGCTTATCCACATCATCTTTC, for which the sensor-assay potency score (higher = more potent) is -0.402.

Consider TTAGCTTATCCACATCATCTTT, for which the sensor-assay potency score (higher = more potent) was -0.899.

In turn, ATACTTATCACTTCGTTCCAGG registered a sensor-assay potency score (higher = more potent) of -0.456.

The sequence TTGATATAGGTCTTTGTTCTTA showed a sensor-assay potency score (higher = more potent) of -0.397.

TACTTGTATCTGTCACATCTAA registered a sensor-assay potency score (higher = more potent) of -0.451.

The target in a further test is RNF41. The test is described as above. The note with it: shRNA.
In the case of ATCTGTCTAGTCTCTAGTGTGG, the sensor-assay potency score (higher = more potent) was -0.878.

The sequence AACATGTTCCGCATGATCCGAG returned a sensor-assay potency score (higher = more potent) of -0.3.

In turn, TTTGACAACATGTTCCGCATGA gave a sensor-assay potency score (higher = more potent) of 0.502.

TCTGATTTCCATCTCTTCCTGA showed a sensor-assay potency score (higher = more potent) of 0.105.

TTCAGCTGACGTCTTCTCCAGC: the sensor-assay potency score (higher = more potent) was -0.881.

In turn, AAGATCTTCGTCAACATCCCCC returned a sensor-assay potency score (higher = more potent) of -0.164.

TAATTTATAGACATTTTAGGGG displayed a sensor-assay potency score (higher = more potent) of 0.0646.

The sequence TCATCTGTCTAGTCTCTAGTGT showed a sensor-assay potency score (higher = more potent) of -0.527.

The sequence ATCTTCGTCAACATCCCCCTGG registered a sensor-assay potency score (higher = more potent) of -0.316.

Sequence TAGCGTCGGTTCATCTGTCTAG had a sensor-assay potency score (higher = more potent) of 0.0647.

Consider TAGTTCTCATAGTAGCGTCGGT, for which the sensor-assay potency score (higher = more potent) was -0.784.

For the next test, the target named is RNMTL1. The description is as above. The conditions noted are these: shRNA.
TTATTGATAATGGGCATCCGGA displayed a sensor-assay potency score (higher = more potent) of -0.992.

The sequence TAGCTTTATTAGACATCTCAGC had a sensor-assay potency score (higher = more potent) of -0.834.

TTCTGTTCCACCACCTCTCCGG gave a sensor-assay potency score (higher = more potent) of -0.00954.

In the case of TTGTGAAACTTCATCACTCGTT, the sensor-assay potency score (higher = more potent) is 0.595.

The sequence TGATGCTTCAGGAACTTTCTGG gave a sensor-assay potency score (higher = more potent) of -0.0145.

Sequence TTTACTATTGTCATTACACTGC gave a sensor-assay potency score (higher = more potent) of -0.096.

In the case of TTGTCAGCCACATAGACCCGAG, the sensor-assay potency score (higher = more potent) is -0.82.

TTGGTGAGTAACACTTTGCTGC yielded a sensor-assay potency score (higher = more potent) of -0.11.

In turn, TTTATTAGACATCTCAGCCTGG yielded a sensor-assay potency score (higher = more potent) of 0.616.

On to TACTATTGTCATTACACTGCTC, for which the sensor-assay potency score (higher = more potent) came to 0.0183.

The sequence TTATTAGACATCTCAGCCTGGG returned a sensor-assay potency score (higher = more potent) of -0.331.

On to TTTCCTGTAACTGTATGACGGC, for which the sensor-assay potency score (higher = more potent) was -0.465.

The target of another test is RNPC3. Described as above. The note with it: shRNA.
As to TATTGTTTTAGGTCTTTTGGGC, the sensor-assay potency score (higher = more potent) was -0.105.

Regarding TTCCTCACAATTTTGTTCCTTT, the sensor-assay potency score (higher = more potent) worked out at 1.11.

In turn, TTTTTCTTTATCATCTTCGACA displayed a sensor-assay potency score (higher = more potent) of -0.554.

Consider TTCTTGAACATGTTTAGCTAAA, for which the sensor-assay potency score (higher = more potent) is -1.09.

Regarding TTTGCTAGGATTGTGCTGGAAG, the sensor-assay potency score (higher = more potent) was -0.549.

For the sequence TTAAATACACTTTCAAAGCTGT, the sensor-assay potency score (higher = more potent) came to 0.272.

In the case of TTCTTTATCATCTTCGACAGGG, the sensor-assay potency score (higher = more potent) worked out at 0.314.

In turn, TATATCAAACATGATCCGCTGT returned a sensor-assay potency score (higher = more potent) of 0.81.

As to TTTCTTGAACATGTTTAGCTAA, the sensor-assay potency score (higher = more potent) was -0.355.

As to TCGAGCAAACTGAACCACCATG, the sensor-assay potency score (higher = more potent) is -1.27.

Take TTCTCTAGAAATTCTGCCCTTT: the sensor-assay potency score (higher = more potent) was -0.078.
